High-throughput results: PubChem BioAssay, National Center for Advancing Translational Sciences (NCATS)
Only a selection was taken, and hits are over-represented in it overall.
VACV Venus inh – qHTS for Stage-Specific Inhibitors of Vaccinia Orthopoxvirus: Venus Reporter Primary qHTS | Vaccinia virus Venus reporter expression, fluorescence | Potency, µM (top dose mostly 36.5 µM), inactives show top-dose activity change, negative = inhibition, actives largely listed as inhibitors | 330,000 tested, 0.46% active | AID 720580, 2013; calls by dose curve; tested in A549 cells; further: potency means the concentration at half of the fitted maximal effect; on the % scale 0 is the no-effect control and ±100 the full control effect; nearly all actives have a fitted effect of over 30% in size
Marburg entry inh – qHTS for inhibitors of binding or entry into cells for Marburg Virus | 300,000 tested, 1.8% active | Marburg virus pseudotyped entry inhibition, cell reporter | Potency, µM (doses to about 37.8 µM), for the others: at the highest dose activity change, negative = inhibition, hits mostly inhibitors; calls by dose curve; tested in HEK293 cells; further: potency means the concentration at half of the fitted maximal effect; on the % scale 0 is the no-effect control and ±100 the full control effect
Shiga toxin inh – A qHTS for Small Molecule Inhibitors of Shiga Toxin. Vero cells, Shiga toxin protein synthesis inhibition reporter. inhibition, % at 38.7 µM. 290,000 tested, 9.2% active. AID 2315, 2010; in the data active means inhibition mostly above about 28%, no sharp cut-off; inactive means mostly below about 43%; further: 0% is about no effect
CHX counter – Cycloheximide Counterscreen for Small Molecule Inhibitors of Shiga Toxin | cell reporter, cycloheximide protein synthesis inhibition counterscreen | max response, % | 300,000 tested, 12% active; in the data active means max response mostly above about 13%, no sharp cut-off; inactive means mostly below about 14%; further: read at 38.3 µM for the half of the compounds with a filed dose; 0% is about no effect
LASV entry inh – qHTS for Inhibitors of binding or entry into cells for Lassa Virus. Lassa virus pseudotype entry inhibition, cell reporter. Potency, µM (doses to about 37.9 µM), for inactives: at the highest dose activity change, negative = inhibition, hits mostly inhibitors. 300,000 tested, 1.2% active; calls by dose curve; tested in HEK293 cells; further: potency means the concentration at half of the fitted maximal effect; on the % scale 0 is the no-effect control and ±100 the full control effect; nearly all actives have a fitted effect of over 50% in size
VACV mCherry inh – qHTS for Stage-Specific Inhibitors of Vaccinia Orthopoxvirus: mCherry Reporter Primary qHTS. Vaccinia virus mCherry reporter infection, fluorescence. Potency, µM (highest dose often 36.5 µM), for inactives: at the highest dose activity change, negative = inhibition, usual class: inhibitors. 310,000 tested, 0.63% active. AID 720579, 2013; calls by dose curve; tested in A549 cells; further: potency means the concentration at half of the fitted maximal effect; on the % scale 0 is the no-effect control and ±100 the full control effect; nearly all actives have a fitted effect of over 35% in size
Numbers without * were called inactive; i = inactive; ? = inconclusive; / = no result shown; + = active, no number; [ ] = dose if it differs, or a comment.

SMILES	VACV Venus inh	Marburg entry inh	Shiga toxin inh	CHX counter	LASV entry inh	VACV mCherry inh
CCOC(=O)c1cc2c(=O)n3ccccc3nc2n(Cc2ccco2)c1=NC(=O)c1cc(C)cc(C)c1	10µM*	27%[46.1 µM]	/	/	?	?
Cc1ccc(-c2cc(N)nc(-c3ccccc3)c2)cc1	-24%	-24%[46.1 µM]	60*	28*	-15%	?
O=S(=O)(/N=C(/Nc1nc2ccccc2s1)c1ccccc1)c1ccc(F)cc1	-24%	?	/	/	14%	-3%
O=C(NCCc1csc(-c2cccnc2)n1)c1ccc(F)c(F)c1	-5%	/	/	/	-3%[46.1 µM]	-10%
CCOC(=O)c1ccc(NC(=O)c2ccc3c(c2)OCO3)cc1	-23%	?	28	19*	?	-5%
COC(=O)C1=C2CCO[C@@H]2[C@H]2[C@@H](C)[C@H](OC)c3ccccc3[C@H]12	/	0%[14.2 µM]	/	/	?	/
CCCN(CCC)C(=O)c1c[nH]c2ccc(S(=O)(=O)N(C)c3ccc(OCC)cc3)cc2c1=O	2%	/	/	/	7%[46.1 µM]	-13%
Oc1cccc2ccc(Nc3ccccn3)nc12	/	?	+	113*	23µM*	/
COc1ccc(NC(=O)Nc2ccc(F)cc2)cn1	/	/	34*	29*	/	/
CCOC(=O)c1ccccc1NC(=O)N(Cc1ccco1)C1CCN(C(C)=O)CC1	-8%	/	/	/	-5%[46.1 µM]	24%
CNc1ccc(S(=O)(=O)NCC(=O)NCCCc2ccccc2)cc1[N+](=O)[O-]	/	/	-6	5	/	/
Cc1c(NC(=O)/C(C#N)=C/c2ccc(-c3cc(Cl)ccc3Cl)o2)c(=O)n(-c2ccccc2)n1C	?	5%	-18	-1	17%	-16%
COC(=O)c1ccc(NC(=O)CSc2nc(=O)[nH]c3c2CCCC3)cc1	-5%[7.34 µM]	/	/	/	13%[46.1 µM]	-5%[7.34 µM]
COc1ccc2[nH]c(=O)c(CNc3ccccc3C)cc2c1	-7%	?	90*	43*	?	i
COc1ccc(CNC(=O)CN2C(=O)COc3ccccc32)c(OC)c1	-11%	/	/	/	?	-7%
NC(=O)c1ccccc1NC(=O)c1ccc2c(c1)OCO2	/	/	55*	41*	/	/
CCOC(=O)N/N=C\c1sccc1C	-5%	?	15	8	14%[46.1 µM]	-11%
Cc1cccc(NC(=O)[C@H](NC(=O)[C@@H]2Cc3ccccc3CN2)c2ccccc2)c1	/	/	17	26*	/	/
CCOC(=O)[C@]12C[C@]3(OC)CCN(C(=O)N[C@@H]1c1ccccc1)[C@@H]32	/	10%[14.2 µM]	/	/	-19%[14.3 µM]	/
O=C(NC1CCN(Cc2ccccc2)CC1)c1ccc(S(=O)(=O)NCc2ccco2)cc1	-16%	3.5µM*	-2	-2	-24%[46.1 µM]	?
Oc1cc(-n2cccn2)c(O)cc1-n1cccn1	-3%	/	70*	37*	/	i
CCOC(=O)c1cnc(SCC(=O)c2ccc(Cl)cc2)nc1N	-14%	10%[46.1 µM]	-4	9	-2%	/
O=C(/C=C/c1ccc(O)cc1)c1ccccc1O	-7%	/	/	/	/	-19%
C=CCNc1nc(Nc2ccc([N+](=O)[O-])cc2)nc(OC)n1	-3%	/	37	8	/	-11%
COc1cccc(-c2nc3ccccc3s2)c1	-10%	?	74*	38*	?	/
SMILES	VACV Venus inh	Marburg entry inh	Shiga toxin inh	CHX counter	LASV entry inh	VACV mCherry inh
O=C1c2ccccc2C(=O)N1CCOc1ccccc1Br	-13%	?	73*	42*	-25%[46.1 µM]	i
CCn1c(NC(=O)C2CCCCC2)nc2ccccc21	?	12%	36*	26*	-21%	-27%
CCOC(=O)c1oc2cccc(O)c2c1C	/	?	63*	32*	30%	/
COc1ccc(CN2C(=O)C(C)N(C(=O)c3c(F)cccc3F)c3ccccc32)cc1 (stereo not drawn)	/	/	15	4	/	/
CC(=O)Nc1cc(NC(C)=O)c2nc(N)sc2c1	20%	-2%	-12	-2	4%	/
CCOC(=O)CSc1nnc(Cn2nnc3ccccc32)n1-c1ccc(F)cc1	-2%	21%[46.1 µM]	12	-2	1%	i
CCc1ccc(NC(=O)Nc2cnccn2)cc1	/	/	102*	47*	/	/
c1ccc(-n2nnnc2SCc2cn3cccnc3n2)cc1	/	21%	-4	3	1%	/
COc1ccc(C2CC(c3ccccc3)=NN2c2ccc(Cl)c(C(=O)O)c2)cc1 (stereo not drawn)	-8%	-6%[46.1 µM]	45*	26*	5%[46.1 µM]	i
CCN(CC)CCn1c2ccccc2c2cnc(N)c(C#N)c21	?	11µM*	-8	-4	?	?
O=C(CCN=C1NS(=O)(=O)c2ccccc21)OCc1ccccc1	0%	4%	/	/	12%	-8%
Cc1nc(SCc2ccccc2)nc2c1CCC2	-1%	-7%[46.1 µM]	85*	58*	0%	8%
Nc1ccc2oc(CCc3ccccc3)nc2c1	/	?	167*	48*	?	/
COc1ccc(/C=C/C(=O)Nc2ccc(C(C)=O)cc2)cc1S(=O)(=O)N1CCOCC1	-8%	/	/	/	/	i
CCOC(=O)c1sc(NC(=O)Cc2ccccc2OC)nc1C	/	/	-4	4	/	/
COc1cccc2[nH]c(C(=O)NC(C)c3ccccc3)cc12 (stereo not drawn)	/	/	-5	-3	/	/
COc1ccc(CNC(=O)c2ccncc2)cc1	/	/	-1	1	/	/
CC(=O)N1Cc2ccccc2CC1C(=O)N1CCN(c2ccccc2)CC1 (stereo not drawn)	-21%	9%[46.1 µM]	23	-8	6%	-1%
COc1ccc(/C(N)=N/OC(=O)c2ccc3c(c2)OCO3)cc1	-6%	7%	46*	52*	?	-4%
CCN(CC(=O)NCCC1=CCCCC1)S(=O)(=O)c1ccccc1	-4%	/	3	-1	/	-8%
CC(C)c1ccc(N(C(=O)c2csnn2)C(C(=O)NC2CCCC2)c2cccnc2)cc1 (stereo not drawn)	-5%	-9%[46.1 µM]	-5	-5	1.6µM*	-14%
CCOc1cc(C2Nc3ccccc3NC3=C2C(=O)CC(C)(C)C3)ccc1OC(C)=O (stereo not drawn)	/	/	7	2	/	/
O=C(NC1CC1)c1ccc(-c2nc3ccccc3s2)s1	14%	1.4µM*	38*	24	1.3µM*	10%
N/C(=N\NC(=O)c1ccc(Cl)cc1)c1cnccn1	0%	?	48*	33*	1%[46.1 µM]	?
COc1ccccc1N(CC(=O)NCc1ccco1)S(=O)(=O)c1ccc(C)cc1	-8%	1%[46.1 µM]	6	-2	21%	-19%
Cc1ccc(Cl)cc1NC(=O)COc1ccccc1	/	/	30	16*	/	/
COCC(=O)N1CCCc2ccccc21	-16%	29%[46.1 µM]	9	14	?	-15%
CCc1ccc(C(=O)Nc2ccc(C)c(NS(C)(=O)=O)c2)cc1	/	/	39	7.6*	/	/
C(=N\n1cnc2ccccc21)/c1cccnc1	/	3%	58	19*	?	/
